# Data: ChEMBL document CHEMBL3988442, “University of Dundee, Small-Polar-MMV Screening Library” (2021)
# For some assays here: Measured potencies and affinities stand elsewhere.
# Key:
# Parameters in all cases: scale not given: direction of the effect not stated beside the values
# [1] = target: Protein translocase subunit SecA (Escherichia coli (strain K12)) (UniProt P10408); assay: Assay to Identify E. coli SecA ATPase Inhibitors; type: functional; settings: 30 µM
# [2] = target: T1, Ubiquitin-activating enzyme e1, putative (Leishmania donovani (strain BPK282A1)) (UniProt E9BSI1); assay: Leishmania donovani Ubiquitin Activating Enzyme (LdE1); type: functional; settings: 30 µM
# T1 sequence (whole entry): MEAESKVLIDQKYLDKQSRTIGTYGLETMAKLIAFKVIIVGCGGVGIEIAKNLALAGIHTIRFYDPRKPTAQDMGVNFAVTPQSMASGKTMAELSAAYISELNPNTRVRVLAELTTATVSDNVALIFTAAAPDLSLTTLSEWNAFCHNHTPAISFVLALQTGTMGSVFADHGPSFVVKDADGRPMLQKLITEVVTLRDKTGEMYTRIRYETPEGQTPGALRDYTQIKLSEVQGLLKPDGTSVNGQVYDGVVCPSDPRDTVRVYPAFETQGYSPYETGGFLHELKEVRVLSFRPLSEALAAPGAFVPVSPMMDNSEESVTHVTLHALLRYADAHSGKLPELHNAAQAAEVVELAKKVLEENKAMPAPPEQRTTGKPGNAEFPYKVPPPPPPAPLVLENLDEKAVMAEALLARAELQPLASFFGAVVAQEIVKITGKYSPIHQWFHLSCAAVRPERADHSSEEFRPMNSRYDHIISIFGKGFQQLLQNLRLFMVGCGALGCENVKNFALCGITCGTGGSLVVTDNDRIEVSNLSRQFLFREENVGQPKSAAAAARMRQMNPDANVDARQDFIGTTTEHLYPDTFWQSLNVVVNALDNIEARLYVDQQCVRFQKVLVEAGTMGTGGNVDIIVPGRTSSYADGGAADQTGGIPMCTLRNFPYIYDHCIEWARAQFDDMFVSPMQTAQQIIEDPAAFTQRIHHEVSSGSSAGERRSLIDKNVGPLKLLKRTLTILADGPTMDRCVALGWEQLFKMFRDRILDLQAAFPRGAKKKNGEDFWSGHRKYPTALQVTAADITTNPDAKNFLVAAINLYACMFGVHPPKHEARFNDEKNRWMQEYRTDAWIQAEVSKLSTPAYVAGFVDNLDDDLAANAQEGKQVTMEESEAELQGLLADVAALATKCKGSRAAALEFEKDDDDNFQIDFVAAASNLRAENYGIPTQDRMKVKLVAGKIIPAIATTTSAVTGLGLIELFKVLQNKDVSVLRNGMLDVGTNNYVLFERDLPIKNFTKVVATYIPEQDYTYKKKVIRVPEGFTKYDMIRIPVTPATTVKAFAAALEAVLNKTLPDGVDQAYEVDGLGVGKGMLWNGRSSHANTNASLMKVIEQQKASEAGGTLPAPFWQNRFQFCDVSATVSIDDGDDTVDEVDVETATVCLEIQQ
# [3] = target: Sialic acid-binding Ig-like lectin 9 (Homo sapiens) (UniProt Q9Y336); assay: Hs-Siglec9 ALPHAscreen SOP 20170721; settings: 10 µM
# Chain of Sialic acid-binding Ig-like lectin 9 (Homo sapiens) (Q9Y336 whole entry): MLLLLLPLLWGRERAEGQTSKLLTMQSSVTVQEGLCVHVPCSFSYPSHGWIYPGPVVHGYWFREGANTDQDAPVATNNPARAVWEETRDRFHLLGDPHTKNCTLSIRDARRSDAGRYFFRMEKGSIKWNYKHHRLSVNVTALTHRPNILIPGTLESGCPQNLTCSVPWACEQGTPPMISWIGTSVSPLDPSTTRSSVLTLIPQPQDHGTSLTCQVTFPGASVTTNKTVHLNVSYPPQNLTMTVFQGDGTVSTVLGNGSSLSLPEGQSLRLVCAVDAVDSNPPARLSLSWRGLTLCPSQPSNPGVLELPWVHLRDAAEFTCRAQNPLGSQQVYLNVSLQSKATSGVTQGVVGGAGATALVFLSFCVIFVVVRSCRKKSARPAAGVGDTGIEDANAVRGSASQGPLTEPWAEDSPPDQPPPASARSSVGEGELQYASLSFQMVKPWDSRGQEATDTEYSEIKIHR
# Trypanosoma cruzi = assay: Trypanosoma cruzi phosphomannomutase and mannose-1-phosphate guanylyltransferase assay; type: functional; settings: 10 µM
# [4] = target: T2, Arginase-2, mitochondrial (Homo sapiens) (UniProt P78540); assay: in vitro enzyme assay to detect the production of urea directly proportional to the activity of Arginase II; type: functional; settings: 33.3 µM; further: in the data most compounds retested in dose-response had high values
# T2 sequence (whole entry): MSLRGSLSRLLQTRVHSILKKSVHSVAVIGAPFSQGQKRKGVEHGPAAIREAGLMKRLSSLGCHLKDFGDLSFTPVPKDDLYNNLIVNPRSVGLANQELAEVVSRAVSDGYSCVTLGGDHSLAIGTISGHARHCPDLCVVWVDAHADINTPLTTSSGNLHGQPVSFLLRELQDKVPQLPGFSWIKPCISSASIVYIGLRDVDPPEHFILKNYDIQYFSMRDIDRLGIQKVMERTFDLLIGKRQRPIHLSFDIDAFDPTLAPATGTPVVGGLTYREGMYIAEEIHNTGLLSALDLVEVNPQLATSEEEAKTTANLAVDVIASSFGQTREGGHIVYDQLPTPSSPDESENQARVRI
# [5] = target: T3, Proteasome subunit beta (Trypanosoma cruzi) (UniProt O96673); assay: Trypanosoma cruzi proteasome chymotrypsin-like activity (TcProtChymo) assay.; further: in the data most compounds retested in dose-response had high values; type: functional; settings: 9.37 µM
# T3 sequence (whole entry): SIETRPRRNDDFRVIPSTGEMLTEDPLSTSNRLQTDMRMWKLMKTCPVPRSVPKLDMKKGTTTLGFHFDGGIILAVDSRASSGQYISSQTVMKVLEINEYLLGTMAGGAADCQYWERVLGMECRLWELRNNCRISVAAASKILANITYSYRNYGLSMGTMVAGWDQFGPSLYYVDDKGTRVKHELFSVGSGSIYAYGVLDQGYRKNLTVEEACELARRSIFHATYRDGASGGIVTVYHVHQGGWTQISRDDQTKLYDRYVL
# Homo sapiens = organism: Homo sapiens; assay: To identify inhibition of the IFN signalling (Jak-Stat) pathway via expression of an eGFP reporter gene under the control of an IFN-stimulated response element (ISRE) containing MxA promoter.; type: functional; settings: 30 µM
# [6] = target: T4, Tyrosyl-tRNA synthetase, putative (Trypanosoma cruzi (strain CL Brener)) (UniProt Q4DSP6); assay: Trypanosoma cruzi tyrosyl tRNA synthetase (TcYRS) _High Tyrosine SOP; type: functional; settings: 30 µM; further: in the data most compounds retested in dose-response had high values
# T4 sequence (whole entry): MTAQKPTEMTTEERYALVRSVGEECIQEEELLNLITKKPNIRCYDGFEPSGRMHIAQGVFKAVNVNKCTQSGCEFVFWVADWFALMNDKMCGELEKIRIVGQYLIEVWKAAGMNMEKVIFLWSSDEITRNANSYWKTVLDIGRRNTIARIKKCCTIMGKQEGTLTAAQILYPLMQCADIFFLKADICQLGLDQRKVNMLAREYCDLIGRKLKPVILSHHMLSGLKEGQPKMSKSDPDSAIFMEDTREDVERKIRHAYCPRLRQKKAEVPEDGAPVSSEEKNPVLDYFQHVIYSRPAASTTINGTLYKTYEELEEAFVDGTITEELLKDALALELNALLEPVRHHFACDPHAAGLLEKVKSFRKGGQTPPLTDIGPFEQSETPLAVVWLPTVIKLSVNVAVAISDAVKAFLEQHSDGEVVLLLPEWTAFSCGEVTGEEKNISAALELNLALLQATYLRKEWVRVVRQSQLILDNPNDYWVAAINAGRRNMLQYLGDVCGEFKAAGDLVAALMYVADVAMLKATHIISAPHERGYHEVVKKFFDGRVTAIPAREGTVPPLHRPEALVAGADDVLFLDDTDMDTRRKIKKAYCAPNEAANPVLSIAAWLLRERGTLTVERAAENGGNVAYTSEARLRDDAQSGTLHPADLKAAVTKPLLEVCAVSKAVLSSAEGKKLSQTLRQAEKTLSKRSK
# [7] = target: T4, Tyrosyl-tRNA synthetase, putative (Trypanosoma cruzi (strain CL Brener)); assay: Trypanosoma cruzi tyrosyl tRNA synthetase (TcYRS) SOP; type: functional; settings: 30 µM
# [8] = target: Chromo domain-containing protein 1 (Saccharomyces cerevisiae (strain ATCC 204508 / S288c) (Baker's yeast)) (UniProt P32657); assay: ScCHD-1 Enzyme Inhibition Assay; type: functional; settings: 30 µM; further: in the data most compounds retested in dose-response had high values
# Chain of Chromo domain-containing protein 1 (Saccharomyces cerevisiae (strain ATCC 204508 / S288c) (Baker's yeast)) (P32657 whole entry, the tested form may be a part): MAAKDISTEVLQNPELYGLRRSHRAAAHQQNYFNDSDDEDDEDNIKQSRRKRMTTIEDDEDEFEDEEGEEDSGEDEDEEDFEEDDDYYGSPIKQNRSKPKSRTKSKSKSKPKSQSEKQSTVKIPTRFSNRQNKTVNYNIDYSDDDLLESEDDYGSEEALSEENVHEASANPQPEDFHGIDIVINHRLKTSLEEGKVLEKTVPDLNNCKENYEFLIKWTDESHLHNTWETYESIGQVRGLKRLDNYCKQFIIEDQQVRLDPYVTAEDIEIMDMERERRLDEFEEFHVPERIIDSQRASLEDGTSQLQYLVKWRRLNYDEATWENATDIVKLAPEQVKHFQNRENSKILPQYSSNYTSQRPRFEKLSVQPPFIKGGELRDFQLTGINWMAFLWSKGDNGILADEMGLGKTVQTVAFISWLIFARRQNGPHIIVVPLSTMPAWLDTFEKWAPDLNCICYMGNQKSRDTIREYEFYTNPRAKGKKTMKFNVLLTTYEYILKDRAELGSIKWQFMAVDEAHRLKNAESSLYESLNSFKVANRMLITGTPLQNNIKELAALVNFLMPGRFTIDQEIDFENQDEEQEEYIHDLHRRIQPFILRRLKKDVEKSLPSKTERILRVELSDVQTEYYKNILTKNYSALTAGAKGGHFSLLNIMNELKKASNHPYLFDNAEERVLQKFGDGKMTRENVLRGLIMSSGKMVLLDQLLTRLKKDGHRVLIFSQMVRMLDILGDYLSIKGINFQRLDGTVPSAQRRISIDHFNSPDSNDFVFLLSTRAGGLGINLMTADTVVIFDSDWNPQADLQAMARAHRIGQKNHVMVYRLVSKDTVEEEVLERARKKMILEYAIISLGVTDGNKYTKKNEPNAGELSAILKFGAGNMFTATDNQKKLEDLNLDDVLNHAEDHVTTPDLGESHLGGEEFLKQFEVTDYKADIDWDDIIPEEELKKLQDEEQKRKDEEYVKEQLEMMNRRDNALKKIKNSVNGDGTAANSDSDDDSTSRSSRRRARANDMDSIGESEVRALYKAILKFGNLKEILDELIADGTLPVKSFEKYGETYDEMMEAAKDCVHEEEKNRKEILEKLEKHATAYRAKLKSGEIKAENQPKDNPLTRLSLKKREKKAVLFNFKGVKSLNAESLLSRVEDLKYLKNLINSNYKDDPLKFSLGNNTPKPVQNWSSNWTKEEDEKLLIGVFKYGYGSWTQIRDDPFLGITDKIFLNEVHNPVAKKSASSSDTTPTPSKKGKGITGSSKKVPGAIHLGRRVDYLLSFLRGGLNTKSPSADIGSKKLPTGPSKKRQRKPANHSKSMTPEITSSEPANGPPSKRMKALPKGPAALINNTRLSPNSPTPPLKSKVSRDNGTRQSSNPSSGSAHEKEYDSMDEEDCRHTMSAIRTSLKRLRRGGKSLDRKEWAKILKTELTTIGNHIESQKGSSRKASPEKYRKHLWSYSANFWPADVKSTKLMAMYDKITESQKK
# Chain of Protein translocase subunit SecA (Escherichia coli (strain K12)) (P10408 whole entry): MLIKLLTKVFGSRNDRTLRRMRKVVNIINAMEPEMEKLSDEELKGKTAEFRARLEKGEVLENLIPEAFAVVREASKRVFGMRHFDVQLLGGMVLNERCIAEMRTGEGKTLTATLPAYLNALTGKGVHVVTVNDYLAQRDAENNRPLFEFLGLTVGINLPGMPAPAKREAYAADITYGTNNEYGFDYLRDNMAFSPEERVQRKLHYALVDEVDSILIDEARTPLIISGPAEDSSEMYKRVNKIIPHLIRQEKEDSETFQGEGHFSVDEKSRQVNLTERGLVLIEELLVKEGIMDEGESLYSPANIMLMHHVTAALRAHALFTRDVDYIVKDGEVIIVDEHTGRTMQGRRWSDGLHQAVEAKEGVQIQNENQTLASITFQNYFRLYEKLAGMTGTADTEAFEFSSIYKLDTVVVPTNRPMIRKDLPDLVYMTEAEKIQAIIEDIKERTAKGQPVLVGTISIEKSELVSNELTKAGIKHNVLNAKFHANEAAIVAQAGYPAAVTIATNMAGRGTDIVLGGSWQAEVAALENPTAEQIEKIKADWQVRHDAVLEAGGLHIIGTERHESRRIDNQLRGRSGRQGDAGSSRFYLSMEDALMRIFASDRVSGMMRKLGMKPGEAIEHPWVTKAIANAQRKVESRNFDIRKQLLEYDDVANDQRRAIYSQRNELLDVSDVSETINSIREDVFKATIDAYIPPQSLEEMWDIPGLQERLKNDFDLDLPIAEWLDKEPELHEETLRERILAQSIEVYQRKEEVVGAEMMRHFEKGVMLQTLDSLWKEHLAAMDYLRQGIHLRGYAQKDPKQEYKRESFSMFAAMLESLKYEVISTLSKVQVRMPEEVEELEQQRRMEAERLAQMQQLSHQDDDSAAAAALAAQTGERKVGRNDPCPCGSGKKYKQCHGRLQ
SMILES,Percent Effect [1] [%],Percent Effect [2] [%],Percent Effect [3] [%],Percent Effect (Trypanosoma cruzi) [%],Percent Effect [4] [%],Percent Effect [5] [%],Percent Effect (Homo sapiens) [%],Percent Effect [6] [%],Percent Effect [7] [%],Percent Effect [8] [%]
COCCC(=O)N1CCC2(CC1)CC(c1ccccc1)CN(C)C2 (stereo not given),-6.06,5.41,7.24,2.42,1.75,18.7,-4.11,4.79,12.2,-5.37
Cc1ccc2c(n1)N(Cc1cccnc1)CCN(C(=O)C1CCC1)C2,-1.28,6.49,-4.98,-4.77,7.29,11.4,16.9,4.74,7.69,-6.47
CC(C)c1nc(C2CCCN2CC(=O)Nc2ccc(Cl)cn2)no1 (stereo not given),-10.5,18.7,16.2,5.62,-4.88,8.23,4.35,5.79,10.3,-14.8
CC(C)n1[nH]c(=O)c2c1NC(=O)CC2c1cccnc1 (stereo not given),0.982,13.5,1.14,0.873,1.75,18.7,23.6,3.72,19.5,-3.39
Cc1cc(-c2ccc(C(=O)O)cc2)nc(C2CCCN(C(C)C)C2)n1 (stereo not given),-0.51,12,1.15,1.77,0.885,6.08,4.86,6.35,17.5,-24.7
CCOc1ncccc1C(=O)N1CCCC1c1c(C)nn(C)c1OC (stereo not given),1.2,0,10.2,1.68,-2.25,-2.81,-1.22,4.9,11.8,-4.83
Cc1ccc(NC(=O)C2CSCN2C(=O)c2cc[nH]n2)c(C)c1 (stereo not given),-2.87,5.13,9.07,4.79,-0.41,0.768,-8.73,3.35,20.5,-1.03
Cc1ccc(C(=O)N2CCN(CCC(C)(C)C)CC2)c(=O)[nH]1,-4.94,5.13,4.25,-0.845,-0.82,-1.79,12,3.35,1.21,1.43
COc1ccc(S(N)(=O)=O)cc1C(=O)N(C)Cc1cc(C)on1,1.97,20.5,-20.8,1.41,-2.87,16,15.7,1.44,18.1,-7.04
COc1c(C2CCCN2C(=O)c2c[nH]c3ncccc23)c(C)nn1C (stereo not given),-5.03,7.79,8.63,-5.41,2.25,7.02,1.49,5.88,7.06,-7.9
Cc1ccc(-c2nc(CN3CCc4c(ncn4C)C3)cs2)o1,-4.38,2.56,-16.5,11.9,-6.56,24.3,2.62,11,18.1,37.3
